FMDV antiviral: blocks foot and mouth disease virus; FMDV antiviral cell-based qHTS; Potency, µM (series often up to 57.9 µM), for inactives: at the highest dose activity change, negative = inhibition, most hits filed as inhibitors; hit rate 1.2% among 410,000; AID 1159524; calls by dose curve; tested in HEK293T cells; further: read-out not given here; potency means the concentration at half of the fitted maximal effect; nearly all actives have a fitted effect of over 45% in size
HCV inhibitor: blocks hepatitis C virus; Potency, µM (titrated, usually from 41.8 µM), for inactives: at the highest dose activity change, negative = inhibition, actives largely listed as inhibitors; hit rate 3.4% among 340,000; Huh7.5.1 HCVcc-Cre infection, luciferase reporter, 44 h; active means well fitted inhibition curve with a large enough effect; inconclusive means small, poorly fitted or top-dose-only effect, or another doubt; inactive means no such curve, though single readings can be large or run the other way; further: potency means the concentration at half of the fitted maximal effect
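Compounds are dispensed onto cells plated 4 h earlier at 1,000 per well, with HCVcc-Cre virus (about 0.5 moi) added next. Following 44 h of culture, luminescent signal is measured for 15 sec after 15 min with substrate at room temperature.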
Lassa entry inh: blocks Lassa virus binding to or entry into cells; Lassa virus pseudotype entry inhibition, cell reporter; Potency, µM (series often up to 37.9 µM), for the others: at the top dose activity change, negative = inhibition, most hits filed as inhibitors; hit rate 1.2% among 300,000; AID 540256; calls by dose curve; tested in HEK293 cells; further: potency means the concentration at half of the fitted maximal effect; nearly all actives have a fitted effect of over 50% in size
MARV entry inh: inhibitors of Marburg virus binding or cell entry; hit rate 1.8% among 300,000; AID 540276; Marburg virus pseudotyped entry inhibition, cell reporter; Potency, µM (top dose mostly 37.8 µM), for inactives: at the top dose activity change, negative = inhibition, actives largely listed as inhibitors; calls by dose curve; tested in HEK293 cells; further: potency means the concentration at half of the fitted maximal effect
HCMV antiviral: inhibitors of human cytomegalovirus; activity change, negative = inhibition, % at 57.5 µM; HFF cells, HCMV-luciferase reporter, 72 h; stronger effect = lower value; hit rate 4.5% among 410,000; AID 1259415; in the data active means activity change below about -60%; inconclusive means no clear call, values can overlap the other calls; inactive means above about -39%
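Steps: HFFs plated, 16 h 37C; compounds added; HCMV-luciferase added to MOI 1 PFU/cell; 72 h 37C; OneGlo reagent, 5 min room temperature; luminescence read, normalized to controls.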
Starred values were filed as active, the others as inactive; ? = inconclusive; · = not tested or not shown; [ ] = another dose, or the depositor's remark. A selection: hits, their analogues and other compounds. The true share with any hit is near 7.9%. On the % scale 0 is the no-effect control and ±100 the full control effect.

SMILES	FMDV antiviral	HCV inhibitor	Lassa entry inh	MARV entry inh	HCMV antiviral
COc1ccc(-c2cc([C@H]3[C@@H]4C=CCC[C@@]4(C)C(=O)N3Cc3ccccc3)ccc2F)cc1OC	?	10µM*	·	·	21
CCOC(=O)C(=Cc1ccc(-n2ccnc2)cc1)C(=O)OCC	22µM*	?	?	?	-86*
NC(=O)c1cc(-c2ccccc2)nc(N2CCOCC2)n1	0%	5µM*	-11%	?	-5
Cc1ccc(S(=O)(=O)N2CCCc3cc(NS(=O)(=O)c4ccc(F)cc4)ccc32)cc1	-25%	·	?	·	?
COc1cccc(Nc2nccc(-c3cnn4ncccc34)n2)c1	·	·	0.56µM*	·	·
CCOc1ccc(CNC(=O)Cn2ncc3c(=O)oc4ccc(C)cc4c32)cc1	-8%	·	-2%[46.1 µM]	14%[46.1 µM]	3
Cc1cccn2c(=O)c(/C=C(\C#N)C(N)=O)c(N3CCN(Cc4ccc5c(c4)OCO5)CC3)nc12	?	?	-2%	-3%	-80*
COc1cc(COc2ccc3c(C)c(Cc4ccccc4)c(=O)oc3c2)cc(OC)c1OC	?	?	?	?	26
CN(Cc1ccccc1)CC(O)COc1ccc(CNCc2ccc(Cl)s2)cc1 (stereo unspecified)	-14%	?	?	2.5µM*	?
CCOc1ccc2nc(N3CCCC3C(=O)N3CCC(c4nc5ccccc5o4)CC3)nc(C)c2c1 (stereo unspecified)	-6%	·	·	·	·
O=C1C=CC(=O)N1Cc1ccncc1	-14%	18%	9%	?	14
CC(C)c1ccc(NC(=O)C(C)N(c2ccccc2)S(C)(=O)=O)cc1 (stereo unspecified)	-17%	·	-20%[46.1 µM]	-25%[46.1 µM]	6
CC(=Nc1ccc(C)cc1C)c1sc2ccccc2c1O	-24%	?	·	·	-19
N/C(=N\OC(=O)C12CC3CC(CC(C3)C1)C2)c1ccccc1	47%	5µM*	?	?	65
COc1ccccc1C(=O)/C=C/c1ccc(N2CCCCC2)c([N+](=O)[O-])c1	35µM*	11µM*	?	?	-80*
Cc1nnnn1/C(=C\c1ccccc1)C(=O)OCC(=O)N(C)C1CCS(=O)(=O)C1 (stereo unspecified)	-24%	-10%	-1%	-30%[46.1 µM]	·
CCCCCn1c(=O)c2ccccc2n2c(CCl)nnc12	20µM*	-25%	-8%	-14%[14.2 µM]	-12
CC1CCCCN1C(=O)CCNC(=O)Cn1cnc2ccccc2c1=O (stereo unspecified)	-1%	-3%	12%	3%[46.1 µM]	-11
Cc1ccc(S(=O)(=O)N2CCCCC2)cc1NC(=O)CCCOc1ccccc1	-10%	10µM*	?	-28%[46.1 µM]	-6
O=C(N/N=C/c1ccc(F)cc1)c1cc(-c2ccccn2)nc2ccccc12	-1%	16%	-4%	-13%	-5
CC(C)(C)c1ccc(O[C@@H]2[C@H](O)CO[C@H]2C=CC#Cc2ccccc2)cc1	·	·	·	-16%[14.2 µM]	·
COc1ccc2ccccc2c1CNCCN1CCOCC1	-5%	-1%	·	·	35
COc1ccc(N2CCN(c3ccc(N4C(=O)CC(C)C4=O)cc3[N+](=O)[O-])CC2)cc1 (stereo unspecified)	?	-17%	·	·	-90*
COC(=O)c1cc(=O)nc(NN=C2c3ccccc3-c3ccccc32)s1	-20%	·	·	·	-66*
Cc1ccc(-c2csc(-c3cc4c([nH]c3=O)CC(c3ccccc3)CC4=O)n2)cc1 (stereo unspecified)	-14%	·	8%[46.1 µM]	-12%[46.1 µM]	0
SMILES	FMDV antiviral	HCV inhibitor	Lassa entry inh	MARV entry inh	HCMV antiviral
Brc1ccccc1CN1CCC(N2CCCCC2)CC1	-9%	4µM*	?	-23%	-1
O=C(Nc1nc(-c2ccc(F)cc2)cs1)C1CCN(C(=O)c2ccc(F)cc2)CC1	11µM*	?	-28%[46.1 µM]	11µM*	-80*
Cc1ccc(S(=O)(=O)Nc2cccc(S(=O)(=O)N3CCCC3)c2)cc1C	44%	-22%	-24%	-1%	-26
CCC(O)CNC(=O)c1cnn(-c2ncc3c(n2)-c2ccccc2CCC3)c1C1CC1 (stereo unspecified)	38%	·	·	·	·
Cc1cc(C)n(-c2nc3ccccc3s2)n1	0%	-4%	16%	?	10
Nc1ccc(Oc2ccc([N+](=O)[O-])cc2[N+](=O)[O-])cc1	-20%	-19%	-10%	-23%	?
Cc1cccc(N2CCN(C(=O)CCC(=O)N3CC(C)Oc4ccc(C)cc43)CC2C)c1 (stereo unspecified)	28µM*	?	·	·	-15
Cc1cccnc1-c1cccc2c1OC(CNC(=O)Cc1c(C)noc1C)C2 (stereo unspecified)	-7%	·	·	·	·
CCN(Cc1ccccc1)S(=O)(=O)c1cn(C)cn1	-3%	9%	·	·	0
Cc1ccccc1C1(CC(=O)N2CCCC2c2nccs2)CC(=O)N(C2CCCC2)C1=O (stereo unspecified)	49%	·	·	·	·
CCN(CC(O)CON=C1c2ccccc2-c2ccccc21)S(=O)(=O)c1ccc(C)cc1 (stereo unspecified)	?	?	?	?	-39
CCc1cc2c(cc3c(=O)n(CC(=O)NC4CCC(C)CC4)nc(CC)n32)s1 (stereo unspecified)	38%	·	·	?	90
COc1ccc(CNC(=O)O[C@]23C[C@H]4C(=O)N(c5ccccc5)C(=O)[C@H]4C[C@@]2(O)CN(S(=O)(=O)c2ccc(C)cc2)C3)cc1OC	-17%	·	·	·	-8
COc1ccc(NC(=O)N2c3ccc(OC)cc3[C@@H](NC(=O)c3ccc(C)s3)[C@H](C)[C@H]2c2ccccc2)cc1	·	·	·	·	2
COc1ccc(C2c3cc4c(cc3OC(NNC(N)=O)C2C)OCO4)cc1 (stereo unspecified)	-21%	?	-16%[46.1 µM]	?	11
O=C(COc1ccc(Cl)cc1)Nc1ccc(C(=O)NCc2cccnc2)cc1	14µM*	13µM*	-22%	-27%	·
COc1ccccc1N1CCN(c2nnc(-c3ccc(F)cc3)c3ccccc23)CC1	20µM*	9%	-3%	2%	5
CC1(C(=O)NS(=O)(=O)c2cccc(OC(F)F)c2)CCN1C(=O)Cc1ccsc1 (stereo unspecified)	-15%	·	·	·	15
COc1ccc(-c2noc(CCCC(=O)NC3CCCC3)n2)cc1	?	13µM*	?	?	-80*
O=C(Nc1ccc(S(=O)(=O)N2CCCC2)cc1)C1CCCN1C(=O)c1cccs1 (stereo unspecified)	-6%	4%	-4%	0%[46.1 µM]	-101*
O=C(c1ccccc1)c1cccc2ccccc12	-12%	-9%	-15%[46.1 µM]	3%[46.1 µM]	-6
CC1CN=C(c2ccc(Cl)cc2)c2c3ccc(C(F)(F)F)cc3nn21 (stereo unspecified)	·	·	·	·	47
O=C(Cn1cnc2ccccc21)Nc1ccc2c(c1)OCCCO2	-6%	11µM*	·	·	?
COc1ccc2c(c1)CC/C=C(/C)CC(CO)O2 (stereo unspecified)	·	·	·	·	0
Cc1ccc(S(=O)(=O)N2C[C@H]3N(C(=O)OC(C)C)N(C(=O)OC(C)C)C[C@H](OC(=O)NCc4ccco4)[C@@]3(O)C2)cc1	-12%	·	·	·	-10
O=C1CN(C(=O)Cn2ncc(Cl)c(Cl)c2=O)c2ccccc2N1	?	5.6µM*	?	?	-95*
